# Screening results: PubChem BioAssay, several laboratories
# Hits are enriched below; roughly 3.7% of the tested compounds scored in any of these assays.
# TIM10 inh = growth inhibitors of TIM10 yeast strain; 330,000 compounds, 1.4% hits; S. cerevisiae TIM10 strain growth, BacTiter-Glo luminescence, 24 h; inhibition, % at 10 µM;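 active means inhibition of 40% or more at the single tested concentration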;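 further: wild-type TIM10 isogenic control strain grown at permissive 25 °C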
# PfHsp90 set2 = growth inhibition of yeast expressing Plasmodium Hsp90; S. cerevisiae expressing PfHsp90, BacTiter-Glo ATP, 48 h; yeast lacking PDR1 and PDR3 efflux regulators; inhibition, % at 9.4 µM; 310,000 compounds, 0.32% hits; AID 504621;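 active means every replicate shows inhibition above about 80%, whatever the replicate mean, limit read from the data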;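 further: 0% = DMSO neutral controls and 100% = 20 µM radicicol positive controls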
# tim23-1 inh = growth inhibitors of tim23-1 mutant yeast; S. cerevisiae tim23-1 growth, BacTiter-Glo luminescence, 24 h; inhibition, % at 20 µM; 330,000 compounds, 1.3% hits; AID 463212;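 active means growth inhibition of the mutant yeast at or above 50%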;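 further: temperature-sensitive mutant grown at 25 °C; plate controls were DMSO-treated mutant yeast for no effect and medium wells lacking yeast for full effect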
# tim10-1 inh = growth inhibitors of tim10-1 mutant yeast. S. cerevisiae tim10-1 ts strain growth, BacTiter-Glo, 24 h. inhibition, % at 20 µM. 330,000 compounds, 2.2% hits. AID 463190;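 active means inhibition of at least 40%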;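 further: mutant grown at 25 °C; 0% = DMSO wells with yeast and 100% = wells holding no yeast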
# V-ATPase pH = yeast V-ATPase proton transport regulation by pHLuorin; S. cerevisiae, pHLuorin cytosolic pH fluorescence; response, % at 10 µM; 350,000 compounds, 0.37% hits; AID 504577; in the data active means response mostly above about 7.3%, no sharp cut-off; inactive means mostly below about 5.4%; further: actives read high
# tim10-1 conf = tim10-1 yeast growth inhibition, confirmed. shares compounds with tim10-1 inh. S. cerevisiae tim10-1 ts strain growth, BacTiter-Glo, 24 h. inhibition, % at 20 µM. 7,400 compounds, 56% hits. AID 463213;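 active means inhibition of yeast growth at or above a set limit in either of two repeat tests at 20 µM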;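 further: tim10-1 mutant grown at permissive 25 °C to find synthetic lethal compounds; 0% = DMSO yeast wells and 100% = medium wells without yeast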
# Starred values were filed as active, the others as inactive; . = no result shown.
SMILES,TIM10 inh,PfHsp90 set2,tim23-1 inh,tim10-1 inh,V-ATPase pH,tim10-1 conf
Cc1cc(N2CCCC2)ccc1NC(=O)CN1C(=O)NC2(CCCCC2)C1=O,-14,.,-3,-13,0,.
CC(C)OCCCn1c(=O)c2ccccc2n2c(CCC(=O)N3CCN(c4ccccn4)CC3)nnc12,11,-6,5,16,-2,.
CC(=O)c1ccc(N2CCN(C(=O)c3cc4c(s3)CCCC4)CC2)cc1,13,-10,34,47*,-6,30
COC(CNS(=O)(=O)c1cc2c3c(c1)CCN3C(=O)CC2)OC,-3,-6,0,9,1,.
O=C(CCS(=O)(=O)Cc1ccccc1)N1CCc2ccccc2C1,28,16,46,47*,-4,40*
Cc1cc(C(=O)COc2ccccc2[N+](=O)[O-])c(C)n1C1CC1,21,-40,23,44*,6,27
C[C@@H]1CN([C@@H](C)CO)C(=O)CCCn2nncc2CO[C@@H]1CN(C)S(=O)(=O)c1cccs1,.,.,.,.,-1,.
NS(=O)(=O)c1ccc(CNC(=O)/C=C/c2cccc(Cl)c2)cc1,-14,-15,-3,-1,-3,.
CCOC(=O)/C(=C/c1cn(C)c2ccccc12)NC(=O)c1ccccc1,18,6,9,16,-8,.
CC(=O)Nc1ccc(S(=O)(=O)c2ccnc3cc(Cl)ccc23)cc1,.,.,.,.,1,.
Cc1cccc(NC(=S)Nc2cccc3ccccc23)c1,32,16,34,45*,-2,29
CN1CCN(c2ccc(CNS(=O)(=O)c3ccsc3)cc2)CC1,8,.,-8,9,-1,.
CCOc1ccc(NS(=O)(=O)c2ccc(C(=O)NCCCN3CCCC3=O)cc2)cc1,5,-14,5,-8,3,.
CC1(C)N=C(c2ccccc2)C(=O)N1,12,23,5,2,3,.
O=C(CN1CCC(C(=O)c2ccc(Cl)cc2)CC1)Nc1ccc2c(c1)OCCO2,15,10,35,44*,-2,25
C[C@H]1CN([C@@H](C)CO)C(=O)c2cccc(NS(=O)(=O)c3ccc(Cl)cc3)c2O[C@@H]1CN(C)CC1CCCCC1,6,-1,22,4,2,.
COc1ccc(CCNC(=O)CSc2nc3ccsc3c(=O)n2Cc2ccccn2)cc1OC,.,.,.,.,-2,.
CCc1ccc(OCC2c3cc(OC)c(OC)cc3CCN2C(=S)NC)cc1 (stereo unspecified),14,4,25,48*,1,-15
COc1cc(CCC(=O)Nc2c(C(=O)N3CCN(c4ccccc4OC)CC3)oc3ccccc23)on1,24,-12,39,42*,3,10
Cc1ccc(C(=O)N2CCc3ccccc32)o1,5,-23,7,-5,9,.
CCc1cc2c(C)cc(=O)oc2cc1OC(=O)C1CCCN1C(=O)OC(C)(C)C (stereo unspecified),23,.,3,46*,.,21
Cc1ccc(-c2nnc(N(C)C(=O)c3cccnc3)s2)cn1,14,16,-7,-2,4,.
O=C(Nc1cccnc1)OC1CCCCC1,10,.,26,43*,4,26
Nc1ccccc1C(=O)/C=C/c1ccc2c(c1)OCO2,32,13,46,44*,-4,39*
Cc1ccc(-c2csc(N3CCN(c4cc5c(cc4Cl)nc(C)n5CCN4CCCCC4)CC3)n2)cc1,9,.,47,41*,12,11
SMILES,TIM10 inh,PfHsp90 set2,tim23-1 inh,tim10-1 inh,V-ATPase pH,tim10-1 conf
CC(=O)c1ccc(OCCCC(=O)n2nnc3ccccc32)cc1,3,1,30,35,-4,.
CCOc1ccc(/C=N/n2cc(-c3ccccc3)[nH]c2=S)cc1,21,-12,-3,42*,-1,15
CCOC(=O)c1csc(N/N=C2\CCCc3ccccc32)n1,26,-15,42,48*,0,21
CC1CCN(C(=S)c2cn(Cc3cccc(F)c3)c3ccccc23)CC1,34,-18,11,41*,1,20
C/C(=N\NC(=O)c1ccccc1F)c1cccc(NC(=O)c2ccc(C)cc2)c1,-1,-23,7,-5,1,.
CC(=O)Cn1ncc(N(C)Cc2ccccc2)c(Cl)c1=O,2,-9,2,2,-3,.
Cc1sc2ccc3sccc3c2[n+]1C,20,4,25,43*,-1,46*
O=C(NC1CCCCC1)N1CCN(c2nc(-c3ccccc3)cs2)CC1,20,17,41,45*,-1,30
CCCCNc1ncnc2c1cnn2Cc1ccc(Cl)cc1,9,10,23,40*,-1,11
COc1ccc(C(NC(C)=O)c2cc(Cl)c3cccnc3c2O)cc1 (stereo unspecified),-5,-103,46,36,3,.
C#CCN(C[C@@H]1[C@@H](OC(=O)NCCCCCC)[C@@H](OC(=O)NCCCCCC)Cn2c(=O)n(CCCCCC)c(=O)n21)S(=O)(=O)c1ccc(C)cc1,.,.,.,.,-1,.
COC(C/C=C/C(=O)COCc1ccccc1)OC,34,16,41,46*,5,41*
O=C(Nc1ccc(N2CCN(C(=O)c3ccccc3F)CC2)cc1)c1cncc(Br)c1,13,4,35,46*,-3,31*
CCC(=O)Oc1oc(-c2ccccc2)nc1C=Nc1ccc(C)cc1,32,1,46,19,2,.
COc1ccc(NC(=S)c2ccc3ccccc3n2)cc1,16,-7,40,56*,-3,10
CC1=Nc2ccccc2/C1=C\c1nc(-c2ccc(F)cc2)oc1O,39,-25,24,53*,4,29
CCOC(=O)n1c(=O)n(Cc2ccc(OC)cc2)c2ccccc21,21,13,49,50*,-1,46*
CCOc1cc(-c2cc(-c3ccc(C)cc3)nc(N)c2C#N)ccc1O,33,-17,22,42*,1,26
C[C@]12CCC(=O)C[C@@H]1CC[C@@H]1[C@@H]2CC[C@]2(C)C=CC[C@@H]12,10,7,33,52*,5,70*
